Data on five sequences can be found in article PMC8384837, “Expanding the binding specificity for RNA recognition by a PUF domain”.

The first test deals with PUM1 PUF domain R4-WSG (Homo sapiens, UniProt Q14671 828-1176, N971W;H972S;Q975G). Kind of test: yeast three-hybrid, YBZ-1, SC-Leu-His + 0.5 mM 3-AT, 4 days. The conditions noted are these: tags: N-Gal4 AD-HA kept; label: inside an RPR1-promoter hybrid RNA with tandem MS2 sites; ssRNA. The procedure, abridged: (§1)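 The interaction score is the log change in how often each variant appears, from input to selection. Frequencies came from PCR-amplified, Illumina-sequenced repeat regions of Pumilio-1 PUF domain libraries grown in strain YBZ-1 (LexA–MS2 coat fusion, HIS3 reporter) alongside matching RNA elements. Input plates were SC-Leu and selection plates were SC-Leu-His + 0.5 mM 3-AT, each for four days, and the log2 calculation used a pseudocount of 1 where a variant was absent.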
“GGCUAGAACUAGUGGAUCCCCCGGCGCCCGGCGGCUCGAGCCCGGGUAAGUGUAAAUAGUCUGCAUGCCGCCGGGCGCCAUGCCUGCAGGUCGACUCUAGAAAACAUG”: the binding signal is 1.85 log2 enrichment (interaction score).

Consider “GGCUAGAACUAGUGGAUCCCCCGGCGCCCGGCGGCUCGAGCCCGGGUAAGUGUACAUAGUCUGCAUGCCGCCGGGCGCCAUGCCUGCAGGUCGACUCUAGAAAACAUG”, for which the binding signal is 2.7 log2 enrichment (interaction score).

“GGCUAGAACUAGUGGAUCCCCCGGCGCCCGGCGGCUCGAGCCCGGGUAAGUGUAUAUAGUCUGCAUGCCGCCGGGCGCCAUGCCUGCAGGUCGACUCUAGAAAACAUG”: the binding signal is 3.48 log2 enrichment (interaction score).

The next test deals with PUM1 PUF domain R5-RRD (Homo sapiens, UniProt Q14671 828-1176, C1007R;Q1011D). The description is as above. As to conditions: tags: N-Gal4 AD-HA kept; label: inside an RPR1-promoter hybrid RNA with tandem MS2 sites; ssRNA. The gist of the method:
as §1
Regarding “GGCUAGAACUAGUGGAUCCCCCGGCGCCCGGCGGCUCGAGCCCGGGUAAGUGUUAAUAGUCUGCAUGCCGCCGGGCGCCAUGCCUGCAGGUCGACUCUAGAAAACAUG”, the binding signal was 5.74 log2 enrichment (interaction score).

As for “GGCUAGAACUAGUGGAUCCCCCGGCGCCCGGCGGCUCGAGCCCGGGUAAGUGUAAAUAGUCUGCAUGCCGCCGGGCGCCAUGCCUGCAGGUCGACUCUAGAAAACAUG”, the binding signal was 2.72 log2 enrichment (interaction score).

For the sequence “GGCUAGAACUAGUGGAUCCCCCGGCGCCCGGCGGCUCGAGCCCGGGUAAGUGUCAAUAGUCUGCAUGCCGCCGGGCGCCAUGCCUGCAGGUCGACUCUAGAAAACAUG”, the binding signal is 5.76 log2 enrichment (interaction score).
